Assay results taken from the supplement of paper PMC4466140.

Assays:
Experiment in all cases: SPOT peptide array binding signal intensity (averaged, normalized) (arbitrary units (background-subtracted, floor 0; scale differs between SH3 domains)); higher = stronger binding of the SH3 domain to the peptide
[1] = target: AgAbp1
Method in brief: (§1)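 SH3 domains from four yeast species were expressed as GST fusions in E. coli BL21(DE3) and purified on glutathione Sepharose. Each was incubated at 10 μg/ml overnight at 4°C in TBS-based blocking buffer on cellulose membranes bearing synthetic 15-mer peptides, in which serines replaced cysteines. Bound protein was detected with anti-GST antibody, an HRP anti-mouse secondary and luminol, then imaged and quantified with Genespotter. The binding signal is the normalized, background-subtracted spot intensity averaged over replicates, in arbitrary units that are not the same from one domain to another.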

[2] = target: AgBbc1
Method in brief: as §1

[3] = target: AgBem1-D1
Method in brief: as §1

[4] = target: AgBzz1-D1
Method in brief: as §1

[5] = target: AgBzz1-D2
Method in brief: as §1

[6] = target: AgCyk3
Method in brief: as §1

[7] = target: AgFus1
Method in brief: as §1

[8] = target: AgHof1
Method in brief: as §1

[9] = target: AgHse1
Method in brief: as §1

[10] = target: AgLsb1
Method in brief: as §1

[11] = target: AgLsb4
Method in brief: as §1

[12] = target: AgMyo5
Method in brief: as §1

[13] = target: AgNbp2
Method in brief: as §1

[14] = target: AgRvs167
Method in brief: as §1

[15] = target: AgSho1
Method in brief: as §1

[16] = target: AgSla1-D1-D2
Method in brief: as §1

[17] = target: AgSla1-D3
Method in brief: as §1

[18] = target: CaAbp1-D1
Method in brief: as §1

[19] = target: CaAbp1-D2
Method in brief: as §1

[20] = target: CaBbc1
Method in brief: as §1

[21] = target: CaBem1-D1
Method in brief: as §1

[22] = target: CaBzz1-D1
Method in brief: as §1

[23] = target: CaBzz1-D2
Method in brief: as §1

[24] = target: CaCyk3
Method in brief: as §1

[25] = target: CaFus1
Method in brief: as §1

[26] = target: CaHof1
Method in brief: as §1

[27] = target: CaHse1
Method in brief: as §1

[28] = target: CaLsb1
Method in brief: as §1

[29] = target: CaLsb4
Method in brief: as §1

[30] = target: CaMyo5
Method in brief: as §1

[31] = target: CaNbp2
Method in brief: as §1

[32] = target: CaRvs167
Method in brief: as §1

[33] = target: CaRvs167-3
Method in brief: as §1

[34] = target: CaSho1
Method in brief: as §1

[35] = target: CaSla1-D1-D2
Method in brief: as §1

[36] = target: CaSla1-D3
Method in brief: as §1

[37] = target: ScAbp1
Method in brief: as §1

[38] = target: ScBbc1
Method in brief: as §1

[39] = target: ScBem1-D1
Method in brief: as §1

[40] = target: ScBzz1-D1
Method in brief: as §1

[41] = target: ScBzz1-D2
Method in brief: as §1

[42] = target: ScCyk3
Method in brief: as §1

[43] = target: ScFus1
Method in brief: as §1

[44] = target: ScHof1
Method in brief: as §1

[45] = target: ScHse1
Method in brief: as §1

[46] = target: ScLsb1
Method in brief: as §1

[47] = target: ScLsb2
Method in brief: as §1

[48] = target: ScLsb3
Method in brief: as §1

[49] = target: ScLsb4
Method in brief: as §1

[50] = target: ScMyo3
Method in brief: as §1

[51] = target: ScMyo5
Method in brief: as §1

[52] = target: ScNbp2
Method in brief: as §1

[53] = target: ScPex13
Method in brief: as §1

[54] = target: ScRvs167
Method in brief: as §1

[55] = target: ScSho1
Method in brief: as §1

[56] = target: ScSla1-D1-D2
Method in brief: as §1

[57] = target: ScSla1-D3
Method in brief: as §1

[58] = target: SpAbp1-D1
Method in brief: as §1

[59] = target: SpBbc1
Method in brief: as §1

[60] = target: SpBzz1-D1
Method in brief: as §1

[61] = target: SpBzz1-D2
Method in brief: as §1

[62] = target: SpCyk3
Method in brief: as §1

[63] = target: SpHof1
Method in brief: as §1

[64] = target: SpHof1-2
Method in brief: as §1

[65] = target: SpHof1-3
Method in brief: as §1

[66] = target: SpHse1
Method in brief: as §1

[67] = target: SpLsb1
Method in brief: as §1

[68] = target: SpLsb4
Method in brief: as §1

[69] = target: SpMyo1
Method in brief: as §1

[70] = target: SpNbp2
Method in brief: as §1

[71] = target: SpPex13
Method in brief: as §1

[72] = target: SpRvs167
Method in brief: as §1

[73] = target: SpSla1-D1-D2
Method in brief: as §1

[74] = target: SpSla1-D3
Method in brief: as §1

## MTKTPETSPPKRPMG
[1]
  SPOT peptide array binding signal intensity: ≤ 0
[2]
  SPOT peptide array binding signal intensity: 5.25
[3]
  SPOT peptide array binding signal intensity: 66.5
[4]
  SPOT peptide array binding signal intensity: 22
[5]
  SPOT peptide array binding signal intensity: 11.5
[6]
  SPOT peptide array binding signal intensity: ≤ 0
[7]
  SPOT peptide array binding signal intensity: ≤ 0
[8]
  SPOT peptide array binding signal intensity: 7.25
[9]
  SPOT peptide array binding signal intensity: ≤ 0
[10]
  SPOT peptide array binding signal intensity: 1
[11]
  SPOT peptide array binding signal intensity: 2
[12]
  SPOT peptide array binding signal intensity: 946
[13]
  SPOT peptide array binding signal intensity: 25
[14]
  SPOT peptide array binding signal intensity: 3.83
[15]
  SPOT peptide array binding signal intensity: ≤ 0
[16]
  SPOT peptide array binding signal intensity: 1
[17]
  SPOT peptide array binding signal intensity: ≤ 0
[18]
  SPOT peptide array binding signal intensity: 36
[19]
  SPOT peptide array binding signal intensity: 24
[20]
  SPOT peptide array binding signal intensity: 180
[21]
  SPOT peptide array binding signal intensity: 17
[22]
  SPOT peptide array binding signal intensity: 30
[23]
  SPOT peptide array binding signal intensity: 21
[24]
  SPOT peptide array binding signal intensity: 7.5
[25]
  SPOT peptide array binding signal intensity: 55.5
[26]
  SPOT peptide array binding signal intensity: 2
[27]
  SPOT peptide array binding signal intensity: 1.25
[28]
  SPOT peptide array binding signal intensity: 0.5
[29]
  SPOT peptide array binding signal intensity: 77
[30]
  SPOT peptide array binding signal intensity: 87.2
[31]
  SPOT peptide array binding signal intensity: 40.5
[32]
  SPOT peptide array binding signal intensity: 17.8
[33]
  SPOT peptide array binding signal intensity: ≤ 0
[34]
  SPOT peptide array binding signal intensity: 10.5
[35]
  SPOT peptide array binding signal intensity: 210
[36]
  SPOT peptide array binding signal intensity: 106
[37]
  SPOT peptide array binding signal intensity: ≤ 0
[38]
  SPOT peptide array binding signal intensity: 0.5
[39]
  SPOT peptide array binding signal intensity: ≤ 0
[40]
  SPOT peptide array binding signal intensity: 1
[41]
  SPOT peptide array binding signal intensity: 6
[42]
  SPOT peptide array binding signal intensity: ≤ 0
[43]
  SPOT peptide array binding signal intensity: ≤ 0
[44]
  SPOT peptide array binding signal intensity: 1.25
[45]
  SPOT peptide array binding signal intensity: 18.5
[46]
  SPOT peptide array binding signal intensity: 6.5
[47]
  SPOT peptide array binding signal intensity: 2.5
[48]
  SPOT peptide array binding signal intensity: 45.5
[49]
  SPOT peptide array binding signal intensity: 10
[50]
  SPOT peptide array binding signal intensity: 1860
[51]
  SPOT peptide array binding signal intensity: 462
[52]
  SPOT peptide array binding signal intensity: 25
[53]
  SPOT peptide array binding signal intensity: 24.2
[54]
  SPOT peptide array binding signal intensity: 7.17
[55]
  SPOT peptide array binding signal intensity: ≤ 0
[56]
  SPOT peptide array binding signal intensity: 62.5
[57]
  SPOT peptide array binding signal intensity: 65.2
[58]
  SPOT peptide array binding signal intensity: 3
[59]
  SPOT peptide array binding signal intensity: 0.5
[60]
  SPOT peptide array binding signal intensity: 30.5
[61]
  SPOT peptide array binding signal intensity: 1.25
[62]
  SPOT peptide array binding signal intensity: 1
[63]
  SPOT peptide array binding signal intensity: 18.5
[64]
  SPOT peptide array binding signal intensity: 18.2
[65]
  SPOT peptide array binding signal intensity: ≤ 0
[66]
  SPOT peptide array binding signal intensity: 13
[67]
  SPOT peptide array binding signal intensity: 2.5
[68]
  SPOT peptide array binding signal intensity: 285
[69]
  SPOT peptide array binding signal intensity: 446
[70]
  SPOT peptide array binding signal intensity: 5.5
[71]
  SPOT peptide array binding signal intensity: ≤ 0
[72]
  SPOT peptide array binding signal intensity: 18.5
[73]
  SPOT peptide array binding signal intensity: 4
[74]
  SPOT peptide array binding signal intensity: 17

## QTREPNEPPPPSPAM
[1]
  SPOT peptide array binding signal intensity: ≤ 0
[2]
  SPOT peptide array binding signal intensity: ≤ 0
[3]
  SPOT peptide array binding signal intensity: ≤ 0
[4]
  SPOT peptide array binding signal intensity: 1.5
[5]
  SPOT peptide array binding signal intensity: 4
[6]
  SPOT peptide array binding signal intensity: ≤ 0
[7]
  SPOT peptide array binding signal intensity: ≤ 0
[8]
  SPOT peptide array binding signal intensity: 2.5
[9]
  SPOT peptide array binding signal intensity: ≤ 0
[10]
  SPOT peptide array binding signal intensity: ≤ 0
[11]
  SPOT peptide array binding signal intensity: ≤ 0
[12]
  SPOT peptide array binding signal intensity: 1420
[13]
  SPOT peptide array binding signal intensity: ≤ 0
[14]
  SPOT peptide array binding signal intensity: 0.667
[15]
  SPOT peptide array binding signal intensity: ≤ 0
[16]
  SPOT peptide array binding signal intensity: ≤ 0
[17]
  SPOT peptide array binding signal intensity: ≤ 0
[18]
  SPOT peptide array binding signal intensity: ≤ 0
[19]
  SPOT peptide array binding signal intensity: ≤ 0
[20]
  SPOT peptide array binding signal intensity: ≤ 0
[21]
  SPOT peptide array binding signal intensity: ≤ 0
[22]
  SPOT peptide array binding signal intensity: 8
[23]
  SPOT peptide array binding signal intensity: ≤ 0
[24]
  SPOT peptide array binding signal intensity: ≤ 0
[25]
  SPOT peptide array binding signal intensity: 6.5
[26]
  SPOT peptide array binding signal intensity: 0.25
[27]
  SPOT peptide array binding signal intensity: 0.75
[28]
  SPOT peptide array binding signal intensity: 0.25
[29]
  SPOT peptide array binding signal intensity: ≤ 0
[30]
  SPOT peptide array binding signal intensity: 108
[31]
  SPOT peptide array binding signal intensity: ≤ 0
[32]
  SPOT peptide array binding signal intensity: 1.67
[33]
  SPOT peptide array binding signal intensity: ≤ 0
[34]
  SPOT peptide array binding signal intensity: ≤ 0
[35]
  SPOT peptide array binding signal intensity: ≤ 0
[36]
  SPOT peptide array binding signal intensity: 0.5
[37]
  SPOT peptide array binding signal intensity: ≤ 0
[38]
  SPOT peptide array binding signal intensity: ≤ 0
[39]
  SPOT peptide array binding signal intensity: ≤ 0
[40]
  SPOT peptide array binding signal intensity: 7
[41]
  SPOT peptide array binding signal intensity: ≤ 0
[42]
  SPOT peptide array binding signal intensity: ≤ 0
[43]
  SPOT peptide array binding signal intensity: ≤ 0
[44]
  SPOT peptide array binding signal intensity: 1
[45]
  SPOT peptide array binding signal intensity: ≤ 0
[46]
  SPOT peptide array binding signal intensity: 0.5
[47]
  SPOT peptide array binding signal intensity: ≤ 0
[48]
  SPOT peptide array binding signal intensity: 13.5
[49]
  SPOT peptide array binding signal intensity: 1.5
[50]
  SPOT peptide array binding signal intensity: 2210
[51]
  SPOT peptide array binding signal intensity: 1580
[52]
  SPOT peptide array binding signal intensity: ≤ 0
[53]
  SPOT peptide array binding signal intensity: 1.75
[54]
  SPOT peptide array binding signal intensity: 1.33
[55]
  SPOT peptide array binding signal intensity: 2
[56]
  SPOT peptide array binding signal intensity: 1.5
[57]
  SPOT peptide array binding signal intensity: ≤ 0
[58]
  SPOT peptide array binding signal intensity: ≤ 0
[59]
  SPOT peptide array binding signal intensity: ≤ 0
[60]
  SPOT peptide array binding signal intensity: ≤ 0
